# Experimental data: PubChem BioAssay (NCATS)
# Inconclusive results are not listed. A call without a number means that no potency is given here. Active and inactive are the calls of the source. Unless noted, the call rests on the fitted dose curve.
# Legend:
# [1] = Confirmatory qHTS to identify inhibitors of SARS-CoV-2 cell entry (AID 1645844); further: nearly all actives have a fitted effect of over 45% in size; further: potency means the concentration at half of the fitted maximal effect
# Summary of the method: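 HEK293-ACE2 cells were pretreated 1 h with compound, then infected with MLV-based pseudoparticles bearing C-terminally truncated Wuhan-Hu-1 spike for 48 h at 37C; luciferase luminescence normalized to spike PP and bald PP wells.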
# [2] = Cytotoxicity counterscreen for inhibitors of SARS-CoV-2 cell entry (AID 1645845); further: nearly all actives have a fitted effect of over 50% in size; further: potency means the concentration at half of the fitted maximal effect
# Summary of the method: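 HEK293-ACE2 cells (Expi293F stably expressing human ACE2) seeded overnight, then compound for 1 h plus 48 h at 37C. Viability as ATP content by luminescence; normalized to wells with cells and media-only wells.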
# [3] = Primary qHTS to identify inhibitors of SARS-CoV-2 cell entry (AID 1645846); details: activity change, negative = inhibition: at 57.1 µM (top of the series) unless noted; further: nearly all actives have a fitted effect of over 45% in size; further: potency means the concentration at half of the fitted maximal effect
# Summary of the method: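 Luminescence readout (Bright-Glo luciferase) 48 h after pseudoparticle addition. HEK293-ACE2 cells, 1500/well; compound pre-incubation 1 h; Normalized to spike PP and bald PP.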
# [4] = VSVG counterscreen qHTS to identify inhibitors of SARS-CoV-2 cell entry (AID 1645847); further: nearly all actives have a fitted effect of over 65% in size; further: potency means the concentration at half of the fitted maximal effect
# Summary of the method: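 HEK293-ACE2 cells (Expi293F stably expressing human ACE2) were pretreated with compound for 1 h at 37 °C, then infected with MLV-based VSV-G pseudotyped particles for 48 h. Luciferase luminescence was normalized to VSV-G PP and bald PP wells.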
# [5] = A High-Content qHTS Against Drug Library for the Identification of Small Molecules that Inhibit DYT1 Early Onset Primary Dystonia-Associated Cell Pathology (AID 1645839)
# Summary of the method: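 Flp-In T-REx 293 cells with tetracycline-inducible EGFP-delE hTOR1A (WT EGFP-hTOR1A as reference), 800 cells/well; compound added with tetracycline, 48 h at 37 C. Fixed, permeabilized cells imaged; %pathology (punctate TorsinA) primary, cell count counterscreen.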
# [6] = biological target: Cytochrome P450 2D6 (Homo sapiens) (UniProt P10635); assay: Cytochrome P450 family 2 subfamily D member 6 (CYP2D6) small molecule antagonists: luciferase biochemical (cell-free) qHTS assay (AID 1645840; active means well fitted curve in the direction sought with a large enough effect in the repeat runs; an effect the other way counts as inactive or inconclusive; further: potency means the concentration at half of the fitted maximal effect; nearly all actives have a fitted effect of over 55% in size)
# Chain of Cytochrome P450 2D6 (Homo sapiens) (P10635 whole entry, looked up): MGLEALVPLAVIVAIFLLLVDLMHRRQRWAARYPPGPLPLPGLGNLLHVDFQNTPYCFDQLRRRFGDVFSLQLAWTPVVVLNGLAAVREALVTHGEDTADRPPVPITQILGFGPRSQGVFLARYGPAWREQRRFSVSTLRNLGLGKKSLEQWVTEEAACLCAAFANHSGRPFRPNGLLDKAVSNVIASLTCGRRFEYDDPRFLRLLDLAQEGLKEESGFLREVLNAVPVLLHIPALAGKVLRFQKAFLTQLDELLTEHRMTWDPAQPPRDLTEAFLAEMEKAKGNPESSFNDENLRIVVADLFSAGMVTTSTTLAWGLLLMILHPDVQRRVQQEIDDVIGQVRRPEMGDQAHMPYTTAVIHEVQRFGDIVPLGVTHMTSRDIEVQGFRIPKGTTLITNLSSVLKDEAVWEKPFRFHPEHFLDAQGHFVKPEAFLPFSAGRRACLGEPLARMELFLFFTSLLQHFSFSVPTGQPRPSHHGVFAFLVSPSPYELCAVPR
# Summary of the method: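 P450-Glo luminescent screen: recombinant CYP2D6 enzyme–proluciferin substrate mix preincubated with compound 10 min at room temperature, then NADPH regeneration added for 1 h at room temperature. Detection reagent added for 20 min; luciferin light read as relative luminescence units.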
# [7] = Primary qHTS for inhibitors of nuclear receptor binding SET domain protein 2 (NSD2) in an isogenic RCH-ACV NSD2 p.E1099K mutant (9B) (AID 1645876; active means well fitted curve in the direction sought with a large enough effect; an effect the other way counts as inactive or inconclusive; further: nearly all actives have a fitted effect of over 70% in size)
# [8] = Primary qHTS for inhibitors of nuclear receptor binding SET domain protein 2 (NSD2) in an RCH-ACV wild type WT cells (2C) (AID 1645877; active means well fitted curve in the direction sought with a large enough effect; an effect the other way counts as inactive or inconclusive; further: nearly all actives have a fitted effect of over 70% in size)
smiles,measurement,setting,value
CCCSS/C(CCO)=C(\C)N(C=O)Cc1cnc(C)nc1N,Potency,[1],inactive
same,Potency,[2],inactive
same,"activity change, negative = inhibition",[3],-57.5%
same,Potency,[4],inactive
C[C@H](CN1CCOCC1)C(C(=O)N1CCCC1)(c1ccccc1)c1ccccc1,outcome,[5],inactive
same,Potency,[6],38.6 µM (active)
same,Potency,[7],inactive
same,Potency,[8],inactive
CN1CCC(=C2c3ccccc3CCc3sccc32)CC1,Potency,[1],21.5 µM (active)
same,Potency,[2],inactive
same,Potency,[3],14.1 µM (active)
same,Potency,[4],12.1 µM (active)
COC(=O)C1=C(C)NC(C)=C(C(=O)OC(C)(C)CN(C)CCC(c2ccccc2)c2ccccc2)C1c1cccc([N+](=O)[O-])c1 (centres undefined),Potency,[1],6.07 µM (active)
same,Potency,[4],21.5 µM (active)
CN(C)CCCN1c2ccccc2Sc2ccccc21,Potency,[1],27.1 µM (active)
same,Potency,[2],inactive
same,Potency,[3],14.1 µM (active)
COCCOC(=O)C1=C(C)NC(C)=C(C(=O)OC/C=C/c2ccccc2)C1c1cccc([N+](=O)[O-])c1 (centres undefined),Potency,[1],24.1 µM (active)
same,Potency,[2],inactive
same,Potency,[4],21.5 µM (active)
O=c1[nH]c(=O)n([C@H]2C[C@H](O)[C@@H](CO)O2)cc1C(F)(F)F,Potency,[1],0.0857 µM (active)
same,Potency,[2],inactive
same,"activity change, negative = inhibition",[3],-93.8%
same,Potency,[4],0.242 µM (active)
CC(C(O)c1ccccc1)N(C)C/C=C/c1ccccc1 (centres undefined),outcome,[5],inactive
same,Potency,[6],0.0389 µM (active)
same,Potency,[2],inactive
NCCc1cnc[nH]1,Potency,[2],inactive
Cc1cccc(CN2CCN(C(c3ccccc3)c3ccc(Cl)cc3)CC2)c1 (centres undefined),Potency,[2],inactive
CN1CCCCC1CCN1c2ccccc2Sc2ccc(S(C)=O)cc21 (centres undefined),Potency,[1],1.08 µM (active)
same,Potency,[2],inactive
C[C@H]1C[C@H]2[C@@H]3CCC4=CC(=O)C=C[C@]4(C)[C@H]3C(=O)C[C@]2(C)[C@@]1(O)C(=O)CO,Potency,[2],inactive
CCOC(=O)Cn1cccc1-c1nc(-c2ccc(OC)cc2)c(-c2ccc(OC)cc2)s1,Potency,[2],inactive
Cc1ccc(/C(=C\CN2CCCC2)c2ccccn2)cc1,Potency,[2],inactive
Cc1ncc(CSSCc2cnc(C)c(O)c2CO)c(CO)c1O,Potency,[2],inactive
CCCCN(CCCC)CC(O)c1cc(Cl)cc2c1-c1ccc(Cl)cc1/C2=C/c1ccc(Cl)cc1 (centres undefined),Potency,[2],inactive
C/C=C(/C(=C/C)c1ccc(O)cc1)c1ccc(O)cc1,Potency,[2],inactive
CC[N+]1(CC)CCC(=C(c2ccccc2)c2ccccc2)C1C (centres undefined),Potency,[2],inactive
CC1(C)CCC(C)(C)c2cc(NC(=O)c3ccc(C(=O)O)cc3)ccc21,Potency,[2],inactive
Cc1c(C(=O)NN2CCCCC2)nn(-c2ccc(Cl)cc2Cl)c1-c1ccc(Cl)cc1,Potency,[2],inactive
C[C@@H]1CCN(C(=O)[C@H](CCCN=C(N)N)NS(=O)(=O)c2cccc3c2NC[C@H](C)C3)[C@@H](C(=O)O)C1,Potency,[2],inactive
CCCCN(CCN(CCCC)C(=O)N1CCOCC1)C(=O)N1CCOCC1,Potency,[2],inactive
O=c1[nH]c2ccccc2n1CCCN1CCN(C(c2ccccc2)c2ccccc2)CC1,Potency,[2],inactive
CCOC(=O)[C@H](CCc1ccccc1)N[C@@H](C)C(=O)N(CC(=O)O)C1Cc2ccccc2C1,Potency,[2],inactive
CC(=O)N(CC(O)CN(C(C)=O)c1c(I)c(C(=O)NCC(O)CO)c(I)c(C(=O)NCC(O)CO)c1I)c1c(I)c(C(=O)NCC(O)CO)c(I)c(C(=O)NCC(O)CO)c1I (centres undefined),Potency,[2],inactive
CN(C)CCn1nnnc1SCC1=C(C(=O)O)N2C(=O)[C@@H](NC(=O)Cc3csc(N)n3)[C@H]2SC1,Potency,[2],inactive
C=Cc1c(C)c2cc3[nH]c(cc4nc(cc5nc(cc1[nH]2)C(C)=C5CCC(=O)O)C(CCC(=O)O)=C4C)c(C)c3C=C,Potency,[2],inactive
CC(C)C(=O)OCc1cccc(OC(=O)[C@@H]2N3C(=O)[C@@H](NC(=O)Cc4ccccc4)[C@H]3SC2(C)C)c1,Potency,[2],inactive
CC(=O)OCC1=C(C(=O)O)N2C(=O)[C@@H](NC(=O)CSc3ccncc3)[C@H]2SC1,Potency,[2],inactive
CCO[C@@H]1O[C@H](C(COCc2ccccc2)OCc2ccccc2)[C@H](OCc2ccccc2)[C@H]1O (some centres undefined),Potency,[2],inactive
C=CCOc1ccccc1OCC(O)CNC(C)C (centres undefined),Potency,[2],inactive
COc1cccc(CCc2ccccc2OCC(CN(C)C)OC(=O)CCC(=O)O)c1 (centres undefined),Potency,[2],inactive
COc1cc(N)c(Cl)cc1C(=O)NC1CCN(Cc2ccccc2)CC1,Potency,[2],inactive
CCc1ccc(C(=O)C(C)CN2CCCCC2)cc1 (centres undefined),Potency,[2],inactive
N[C@H](C(=O)O)[C@@H](O)c1ccc(O)c(O)c1,Potency,[2],inactive
CC(=O)Oc1ccc(C(=C2CCCCC2)c2ccc(OC(C)=O)cc2)cc1,Potency,[2],inactive
COC(=O)Nc1nc2ccc(Sc3ccccc3)cc2[nH]1,Potency,[2],inactive
O=C1OC2(c3ccccc31)c1cc(I)c(O)c(I)c1Oc1c2cc(I)c(O)c1I,Potency,[2],inactive
CCCCCCCCCCCCCCCC[n+]1ccccc1,Potency,[2],11.2 µM (active)
Cc1ccc2nc(N)[nH]c(=O)c2c1Sc1ccncc1,Potency,[2],inactive
CCC(C)(C)c1ccc(CC(C)CN2C[C@@H](C)O[C@@H](C)C2)cc1 (some centres undefined),Potency,[2],inactive
O=C(Nc1ccc(Cl)cc1)Nc1ccc(Cl)c(C(F)(F)F)c1,Potency,[2],22.4 µM (active)
CC1CCCCN1CCCOC(=O)c1ccc(OC2CCCCC2)cc1 (centres undefined),Potency,[2],inactive
CCCOC(C(=O)OC1CCN(C)CC1)(c1ccccc1)c1ccccc1,Potency,[2],inactive
CCOC(=O)C1=C[C@]2(CC)CCCN3CCc4c(n1c1ccccc41)[C@@H]32,Potency,[2],inactive
OC[C@@H](O)[C@H](O)[C@H](O)[C@@H](O)CO,Potency,[2],inactive
CN1CCN(C2=Nc3ccccc3Sc3ccc(Cl)cc32)CC1,Potency,[2],inactive
CC(Oc1c(Cl)cccc1Cl)C1=NCCN1 (centres undefined),Potency,[2],inactive
COc1cc(C(=O)OCCCN2CCCN(CCCOC(=O)c3cc(OC)c(OC)c(OC)c3)CC2)cc(OC)c1OC,Potency,[2],inactive
N[C@H]1CN(c2c(F)cc3c(=O)c(C(=O)O)cn(C4C[C@@H]4F)c3c2Cl)CC12CC2 (some centres undefined),Potency,[2],inactive
same,"activity change, negative = inhibition",[3],-17.4%
C[C@H]1NCc2cc(-c3ccc4c(=O)c(C(=O)O)cn(C5CC5)c4c3OC(F)F)ccc21,Potency,[2],inactive
same,"activity change, negative = inhibition",[3],-12.7% [at 27.1 µM]
O=C(CCCN1CC=C(n2c(=O)[nH]c3ccccc32)CC1)c1ccc(F)cc1,Potency,[2],inactive
same,Potency,[3],inactive
C#C[C@]1(OC(C)=O)CC[C@H]2[C@@H]3CCC4=C/C(=N/O)CC[C@@H]4[C@H]3CC[C@@]21CC,Potency,[2],inactive
same,"activity change, negative = inhibition",[3],-15.4%
CC1(C)OC[C@@H](COC(=O)CCc2ccc(OC[C@@H](O)CNCCNC(=O)N3CCOCC3)cc2)O1,Potency,[2],inactive
same,"activity change, negative = inhibition",[3],-4.74%
